The source of these data is PubChem BioAssay (NCATS).

A word on the viability: it is a read-out of living cells in per cent, often relative to untreated cells.

Inconclusive results are not listed. Values without a mark were called inactive. Active and inactive are the calls of the source. Calls come from the whole dose curve; as a rule, active = well fitted cell-killing curve with a large enough effect; inconclusive = small, poorly fitted or top-dose-only effect, or effect the other way; inactive = no such curve, though single readings can be large or run the other way.
Potency is the fitted concentration of half-maximal effect.

One assay is described as follows: Quantitative High-Throughput drug screen in 47 multiple myeloma cell lines against the NCATS MIPE library collection: KMS34_JCRB cell viability assay (AID 1918985). Note: nearly all actives have a fitted effect of over 40% in size. Conditions: KMS34 myeloma viability, CellTiter-Glo ATP luminescence, 48 h; series mostly up to 45.8 µM. An outline of the steps: (§1)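 Readout: median RLU from CellTiter-Glo after 5 min at room temperature. Preceding step was 48 h drug treatment of 500 cells/well at 37 °C, 5% CO2, with DMSO-only and media-only control wells.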
In general terms: In ATP-based viability assays light output follows the ATP content of the culture.
Consider `COc1cc2nc(N3CCN(C(=O)C4COc5ccccc5O4)CC3)nc(N)c2cc1OC` (centres undefined), for which the Potency entry was “inactive”.
With `CN(Cc1cnc2nc(N)nc(N)c2n1)c1ccc(C(=O)N[C@@H](CCC(=O)O)C(=O)O)cc1`, the Potency was 0.0935 µM (active).
Regarding `O=C(c1ccc(F)cc1)C1CCN(CCn2c(=O)[nH]c3ccccc3c2=O)CC1`, the Potency result is “inactive”.
Regarding `NCCS(=O)(=O)O`, the Potency entry is “inactive”.

Another assay in a line: Quantitative High-Throughput drug screen in 47 multiple myeloma cell lines against the NCATS MIPE library collection: OCIMY7_PLB cell viability assay (AID 1918987). Note: nearly all actives have a fitted effect of over 65% in size. Conditions: OCI-MY7 myeloma viability, CellTiter-Glo ATP, 48 h; series mostly up to 45.8 µM. An outline of the steps:
as §1
Consider `CC(C)(Oc1ccc(C2CC2(Cl)Cl)cc1)C(=O)O` (centres undefined), for which the Potency entry was “inactive”.
With `Cc1cn([C@H]2C[C@H](N=[N+]=[N-])[C@@H](CO)O2)c(=O)[nH]c1=O`, the Potency is 16.6 µM (active).
On to `O=C(c1ccc(F)cc1)C1CCN(CCn2c(=O)[nH]c3ccccc3c2=O)CC1`, for which the Potency entry is “inactive”.

Another assay is described as follows: Quantitative High-Throughput drug screen in 47 multiple myeloma cell lines against the NCATS MIPE library collection: OCIMY5_PLB cell viability assay (AID 1918988). Note: nearly all actives have a fitted effect of over 65% in size. Conditions: OCI-MY5 myeloma viability, ATP luminescence, 48 h; series mostly up to 45.8 µM. An outline of the steps: as §1
Take `CCCCc1oc2ccccc2c1C(=O)c1cc(I)c(OCCN(CC)CC)c(I)c1`: the Potency is 16.6 µM (active).
For `CCOC(=O)c1ncn2c1CN(C)C(=O)c1cc(F)ccc1-2`, the Potency is 20.9 µM (active).
In the case of `O=C(CCCN1CCC(O)(c2ccc(Cl)cc2)CC1)c1ccc(F)cc1`, the Potency is 18.7 µM (active).
The same measure, in the same setting: for `CN1CCN2c3ccccc3Cc3ccccc3C2C1` (centres undefined) the value was 23.5 µM (active); for `CN1C(C(=O)Nc2ccccn2)=C(O)c2ccccc2S1(=O)=O`, “inactive”.
`NCCc1cnc[nH]1`: the Potency entry was “inactive”.
With `CCC1(C)CC(=O)NC1=O` (centres undefined), the Potency result was “inactive”.
On to `CC(C)C(=O)Nc1ccc([N+](=O)[O-])c(C(F)(F)F)c1`, for which the Potency was 1.48 µM (active).
On to `COC(=O)Nc1nc2ccc(C(=O)c3cccs3)cc2[nH]1`, for which the Potency is 0.0021 µM (active).
With `Cc1ccccc1N1C(=O)c2cc(S(N)(=O)=O)c(Cl)cc2NC1C` (centres undefined), the Potency entry is “inactive”.
Regarding `O=C(c1ccc(F)cc1)C1CCN(CCn2c(=O)[nH]c3ccccc3c2=O)CC1`, the Potency was 26.4 µM (active).
As for `OCCN(CCO)c1nc(N2CCCCC2)c2nc(N(CCO)CCO)nc(N3CCCCC3)c2n1`, the Potency was 23.5 µM (active).
Turning to `C[C@@H]1CC(=O)NN=C1c1ccc(NN=C(C#N)C#N)cc1`, the Potency is 18.7 µM (active).
For `O=C1Cc2cc(CCN3CCN(c4nsc5ccccc45)CC3)c(Cl)cc2N1`, the Potency is 37.2 µM (active).

The nature of another assay: Quantitative High-Throughput drug screen in 47 multiple myeloma cell lines against the NCATS MIPE library collection: OPM1_PLB cell viability assay (AID 1918989). Note: nearly all actives have a fitted effect of over 40% in size. Particulars: CellTiter-Glo, 48 h; series mostly up to 45.8 µM. An outline of the steps: as §1
For the compound `O=c1c(-c2ccc(O)cc2)coc2cc(O)cc(O)c12`, the Potency result is “inactive”.
In the case of `CCCCc1oc2ccccc2c1C(=O)c1cc(I)c(OCCN(CC)CC)c(I)c1`, the Potency was 18.7 µM (active).
In the case of `CCOC(=O)c1ncn2c1CN(C)C(=O)c1cc(F)ccc1-2`, the Potency result was “inactive”.
Consider `CC(C)(Oc1ccc(C2CC2(Cl)Cl)cc1)C(=O)O` (centres undefined), for which the Potency result is “inactive”.
Consider `COc1cc2nc(N3CCN(C(=O)C4COc5ccccc5O4)CC3)nc(N)c2cc1OC` (centres undefined), for which the Potency is 18.7 µM (active).
Take `CN1CCN2c3ccccc3Cc3ccccc3C2C1` (centres undefined): the Potency was 16.6 µM (active).
Same read-out and setting: next, `NCCc1cnc[nH]1`: “inactive”; `CC1(CN2CCC(n3c(=O)[nH]c4ccccc43)CC2)OCc2ccccc2-n2cccc21` (centres undefined): 8.33 µM (active); `CCC1(C)CC(=O)NC1=O` (centres undefined): “inactive”.
Turning to `CCOC(=O)Nc1ccc(NCc2ccc(F)cc2)nc1N`, the Potency result is “inactive”.
As to `Cc1cn([C@H]2C[C@H](N=[N+]=[N-])[C@@H](CO)O2)c(=O)[nH]c1=O`, the Potency was 29.6 µM (active).
As to `CC(C)(C)C(=O)Oc1ccc(S(=O)(=O)Nc2ccccc2C(=O)NCC(=O)O)cc1`, the Potency entry was “inactive”.
For the compound `Cc1ccc(C(=O)Nc2ccc(S(=O)(=O)O)c3cc(S(=O)(=O)O)cc(S(=O)(=O)O)c23)cc1NC(=O)c1cccc(NC(=O)Nc2cccc(C(=O)Nc3cc(C(=O)Nc4ccc(S(=O)(=O)O)c5cc(S(=O)(=O)O)cc(S(=O)(=O)O)c45)ccc3C)c2)c1`, the Potency is 0.833 µM (active).
For `CC(C)C(=O)Nc1ccc([N+](=O)[O-])c(C(F)(F)F)c1`, the Potency is 8.33 µM (active).
`COC(=O)Nc1nc2ccc(C(=O)c3cccs3)cc2[nH]1`: the Potency was 0.0132 µM (active).
In the case of `Cc1ccccc1N1C(=O)c2cc(S(N)(=O)=O)c(Cl)cc2NC1C` (centres undefined), the Potency entry is “inactive”.
In the case of `O=C(c1ccc(F)cc1)C1CCN(CCn2c(=O)[nH]c3ccccc3c2=O)CC1`, the Potency entry is “inactive”.
On the same count and under the same terms, next, `NCCCCCC(=O)O`: “inactive”; `Clc1ccc(C(c2ccccc2Cl)C(Cl)Cl)cc1` (centres undefined): 20.9 µM (active).
As to `C[C@@H]1CC(=O)NN=C1c1ccc(NN=C(C#N)C#N)cc1`, the Potency was 18.7 µM (active).
On the same count and under the same terms, next, `Cc1cc(C(C)(C)C)c(O)c(C)c1CC1=NCCN1`: “inactive”; `NCCS(=O)(=O)O`: “inactive”; `CN(C)c1nc(N(C)C)nc(N(C)C)n1`: “inactive”.

A short description of the next assay: Quantitative High-Throughput drug screen in 47 multiple myeloma cell lines against the NCATS MIPE library collection: SKMM1_PLB cell viability assay (AID 1919863). Note: nearly all actives have a fitted effect of over 35% in size. Particulars: SKMM1 myeloma viability, CellTiter-Glo ATP, 48 h; viability: active compounds read low. An outline of the steps:
as §1
Turning to `CCCCc1oc2ccccc2c1C(=O)c1cc(I)c(OCCN(CC)CC)c(I)c1`, the Potency was 20.9 µM (active).
Consider `CCOC(=O)Nc1ccc(NCc2ccc(F)cc2)nc1N`, for which the viability was 134%.
Turning to `Cc1ccccc1N1C(=O)c2cc(S(N)(=O)=O)c(Cl)cc2NC1C` (centres undefined), the viability was 117%.
Turning to `CC12CC3CC(C)(C1)CC(N)(C3)C2`, the viability is 125%.
In the case of `NCCS(=O)(=O)O`, the viability was 109%.
